# Unmarked numbers belong to inactive results.
# Experiments:
# Experiment in all cases: log2 ratio of Biotin-Ahx-Ub-VS probe labelling (fragment/DMSO); higher = less target engagement (more negative = stronger competition), active = hit call of the paper (q ≤ 0.05, log2 ratio ≤ -1)
# Details in all cases: compound concentration: 200 uM; treatment time: 3 h
# OTUD6B = target: T1, OTUD6B (UniProt Q8N6M0)
# T1 sequence (whole entry): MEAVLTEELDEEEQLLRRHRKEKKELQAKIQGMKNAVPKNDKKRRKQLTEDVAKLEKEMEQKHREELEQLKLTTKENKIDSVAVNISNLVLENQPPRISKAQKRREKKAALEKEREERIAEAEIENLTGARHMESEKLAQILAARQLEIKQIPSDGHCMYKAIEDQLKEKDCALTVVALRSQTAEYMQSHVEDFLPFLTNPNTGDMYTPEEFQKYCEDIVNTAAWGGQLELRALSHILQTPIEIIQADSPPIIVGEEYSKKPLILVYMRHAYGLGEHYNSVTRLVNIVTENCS
# In short: (§1)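 HEK293T lysate (495 µg per sample, in Tris/CHAPS/IGEPAL buffer with protease inhibitors) was exposed in triplicate for 3 h to fragment at 200 µM or to vehicle, then to Biotin-Ahx-Ub-VS at 0.5 µM final for 1 h. Labelled DUBs were enriched on NeutrAvidin, digested with LysC and trypsin, and analysed by diaPASEF LC-MS/MS. Spectronaut label-free quantities were normalised to the global median, and values are average log2 ratios of fragment over vehicle from an unpaired t-test. Only proteins with ≥2 unique peptides were used.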
# OTUD7B = target: T2, OTUD7B (UniProt Q6GQQ9)
# T2 sequence (whole entry): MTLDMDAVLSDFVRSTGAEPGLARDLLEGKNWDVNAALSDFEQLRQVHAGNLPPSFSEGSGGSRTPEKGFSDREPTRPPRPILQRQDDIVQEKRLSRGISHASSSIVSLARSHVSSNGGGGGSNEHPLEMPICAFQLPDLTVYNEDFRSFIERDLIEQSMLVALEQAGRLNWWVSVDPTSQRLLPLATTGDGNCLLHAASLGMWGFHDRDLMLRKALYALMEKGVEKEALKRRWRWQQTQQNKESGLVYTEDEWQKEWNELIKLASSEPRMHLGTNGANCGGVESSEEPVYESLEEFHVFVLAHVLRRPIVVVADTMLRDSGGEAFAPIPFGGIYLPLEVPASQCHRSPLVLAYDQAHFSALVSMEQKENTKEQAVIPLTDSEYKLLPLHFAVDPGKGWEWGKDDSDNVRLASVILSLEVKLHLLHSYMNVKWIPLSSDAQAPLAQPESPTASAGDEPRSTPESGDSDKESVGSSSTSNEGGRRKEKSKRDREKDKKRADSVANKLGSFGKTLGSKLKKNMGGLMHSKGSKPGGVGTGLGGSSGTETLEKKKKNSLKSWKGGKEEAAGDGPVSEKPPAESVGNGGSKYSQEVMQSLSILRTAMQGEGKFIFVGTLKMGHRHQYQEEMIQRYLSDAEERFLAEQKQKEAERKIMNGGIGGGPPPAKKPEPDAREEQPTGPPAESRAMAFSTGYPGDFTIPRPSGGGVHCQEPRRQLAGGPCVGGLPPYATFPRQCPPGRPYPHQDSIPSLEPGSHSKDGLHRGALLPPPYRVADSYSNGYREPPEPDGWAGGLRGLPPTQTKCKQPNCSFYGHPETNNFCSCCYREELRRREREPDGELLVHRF
# In short: as §1
# PRPF8 = PRPF8 (UniProt Q6P2Q9)
# In short: as §1
# PSMD7 = target: T3, PSMD7 (UniProt P51665)
# T3 sequence (whole entry): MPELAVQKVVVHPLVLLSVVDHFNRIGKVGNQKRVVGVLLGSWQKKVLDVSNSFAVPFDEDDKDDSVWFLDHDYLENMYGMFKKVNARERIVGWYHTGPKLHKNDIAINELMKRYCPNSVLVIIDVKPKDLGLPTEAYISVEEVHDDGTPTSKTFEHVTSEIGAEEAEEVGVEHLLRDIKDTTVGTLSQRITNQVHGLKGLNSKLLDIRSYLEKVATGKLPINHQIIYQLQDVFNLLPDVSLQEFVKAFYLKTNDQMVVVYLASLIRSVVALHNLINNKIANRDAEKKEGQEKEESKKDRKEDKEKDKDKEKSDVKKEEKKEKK
# In short: as §1
# UCHL1 = UCHL1 (UniProt P09936)
# In short: as §1
# UCHL3 = target: T4, UCHL3 (UniProt P15374)
# T4 sequence (whole entry): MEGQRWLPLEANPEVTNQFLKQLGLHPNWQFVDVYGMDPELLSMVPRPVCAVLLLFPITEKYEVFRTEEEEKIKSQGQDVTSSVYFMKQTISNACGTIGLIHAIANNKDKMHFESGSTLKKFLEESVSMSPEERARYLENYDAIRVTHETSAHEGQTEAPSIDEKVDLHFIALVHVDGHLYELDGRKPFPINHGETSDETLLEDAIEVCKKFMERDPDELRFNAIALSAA
# In short: as §1
# UCHL5 = target: T5, UCHL5 (UniProt Q9Y5K5)
# T5 sequence (whole entry): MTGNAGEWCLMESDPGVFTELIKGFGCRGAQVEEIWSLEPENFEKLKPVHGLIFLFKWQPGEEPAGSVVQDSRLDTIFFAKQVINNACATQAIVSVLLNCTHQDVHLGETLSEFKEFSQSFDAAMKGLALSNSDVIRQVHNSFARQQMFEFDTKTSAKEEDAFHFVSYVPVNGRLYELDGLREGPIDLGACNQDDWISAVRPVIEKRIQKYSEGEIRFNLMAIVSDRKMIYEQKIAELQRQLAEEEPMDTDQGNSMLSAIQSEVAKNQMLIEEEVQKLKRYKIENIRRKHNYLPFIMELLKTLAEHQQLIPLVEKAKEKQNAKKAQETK
# In short: as §1
# USP10 = USP10 (UniProt Q14694)
# In short: as §1
# USP15 = target: T6, USP15 (UniProt Q9Y4E8)
# T6 sequence (whole entry): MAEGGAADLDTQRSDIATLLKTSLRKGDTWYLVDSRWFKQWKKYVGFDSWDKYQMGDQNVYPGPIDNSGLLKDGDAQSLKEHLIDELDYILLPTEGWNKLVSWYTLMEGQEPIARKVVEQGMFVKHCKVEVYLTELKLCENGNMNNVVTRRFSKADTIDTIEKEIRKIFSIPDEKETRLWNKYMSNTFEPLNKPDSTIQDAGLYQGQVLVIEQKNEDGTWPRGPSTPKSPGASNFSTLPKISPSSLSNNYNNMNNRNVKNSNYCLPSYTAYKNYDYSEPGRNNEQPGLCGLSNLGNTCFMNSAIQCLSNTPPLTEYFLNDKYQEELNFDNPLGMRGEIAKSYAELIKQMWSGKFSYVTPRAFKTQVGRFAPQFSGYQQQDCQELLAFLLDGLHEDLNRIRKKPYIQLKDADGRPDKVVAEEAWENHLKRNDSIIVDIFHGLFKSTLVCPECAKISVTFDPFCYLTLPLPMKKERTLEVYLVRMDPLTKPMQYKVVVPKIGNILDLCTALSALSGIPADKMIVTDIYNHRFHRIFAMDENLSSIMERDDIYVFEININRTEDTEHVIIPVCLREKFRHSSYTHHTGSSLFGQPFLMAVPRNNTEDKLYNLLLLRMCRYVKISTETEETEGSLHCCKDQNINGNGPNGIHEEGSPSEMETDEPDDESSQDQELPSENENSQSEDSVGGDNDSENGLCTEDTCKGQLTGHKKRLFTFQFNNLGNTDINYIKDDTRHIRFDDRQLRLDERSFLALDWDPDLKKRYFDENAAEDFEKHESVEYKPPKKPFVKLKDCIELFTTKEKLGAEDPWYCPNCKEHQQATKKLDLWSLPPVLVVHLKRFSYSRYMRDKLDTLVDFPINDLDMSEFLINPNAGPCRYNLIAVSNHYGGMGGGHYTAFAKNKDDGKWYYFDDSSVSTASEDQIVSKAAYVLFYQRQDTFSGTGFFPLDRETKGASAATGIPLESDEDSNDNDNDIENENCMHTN
# In short: as §1
# USP16 = USP16 (UniProt Q9Y5T5)
# In short: as §1
# Chain of UCHL1 (P09936 whole entry, looked up): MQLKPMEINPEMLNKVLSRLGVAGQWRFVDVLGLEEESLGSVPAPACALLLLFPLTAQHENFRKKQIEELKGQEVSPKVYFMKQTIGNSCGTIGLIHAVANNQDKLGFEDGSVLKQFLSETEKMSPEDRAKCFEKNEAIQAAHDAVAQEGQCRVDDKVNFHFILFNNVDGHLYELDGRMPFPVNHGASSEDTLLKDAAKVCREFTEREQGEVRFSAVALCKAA
# Chain of USP10 (Q14694 whole entry): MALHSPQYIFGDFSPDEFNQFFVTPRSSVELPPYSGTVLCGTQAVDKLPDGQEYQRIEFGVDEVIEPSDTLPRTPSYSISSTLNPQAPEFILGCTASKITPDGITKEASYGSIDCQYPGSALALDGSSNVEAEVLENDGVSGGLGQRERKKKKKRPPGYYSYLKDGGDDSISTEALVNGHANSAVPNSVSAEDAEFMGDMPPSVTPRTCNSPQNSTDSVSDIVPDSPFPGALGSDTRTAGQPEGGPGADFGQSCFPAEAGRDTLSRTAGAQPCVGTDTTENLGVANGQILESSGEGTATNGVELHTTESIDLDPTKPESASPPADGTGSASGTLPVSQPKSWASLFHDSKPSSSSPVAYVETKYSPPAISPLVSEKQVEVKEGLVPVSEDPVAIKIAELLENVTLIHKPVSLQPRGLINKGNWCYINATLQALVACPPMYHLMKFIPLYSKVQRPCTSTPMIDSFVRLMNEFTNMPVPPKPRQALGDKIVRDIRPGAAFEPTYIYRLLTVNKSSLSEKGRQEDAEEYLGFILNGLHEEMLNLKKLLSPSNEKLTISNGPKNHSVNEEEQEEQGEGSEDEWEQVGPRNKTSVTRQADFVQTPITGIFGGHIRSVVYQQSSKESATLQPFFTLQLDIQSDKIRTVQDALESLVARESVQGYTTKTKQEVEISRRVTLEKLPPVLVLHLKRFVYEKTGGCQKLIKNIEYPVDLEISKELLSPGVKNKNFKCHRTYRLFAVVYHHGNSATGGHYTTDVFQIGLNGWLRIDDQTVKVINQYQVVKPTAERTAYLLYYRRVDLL
# Chain of USP16 (Q9Y5T5 whole entry, looked up): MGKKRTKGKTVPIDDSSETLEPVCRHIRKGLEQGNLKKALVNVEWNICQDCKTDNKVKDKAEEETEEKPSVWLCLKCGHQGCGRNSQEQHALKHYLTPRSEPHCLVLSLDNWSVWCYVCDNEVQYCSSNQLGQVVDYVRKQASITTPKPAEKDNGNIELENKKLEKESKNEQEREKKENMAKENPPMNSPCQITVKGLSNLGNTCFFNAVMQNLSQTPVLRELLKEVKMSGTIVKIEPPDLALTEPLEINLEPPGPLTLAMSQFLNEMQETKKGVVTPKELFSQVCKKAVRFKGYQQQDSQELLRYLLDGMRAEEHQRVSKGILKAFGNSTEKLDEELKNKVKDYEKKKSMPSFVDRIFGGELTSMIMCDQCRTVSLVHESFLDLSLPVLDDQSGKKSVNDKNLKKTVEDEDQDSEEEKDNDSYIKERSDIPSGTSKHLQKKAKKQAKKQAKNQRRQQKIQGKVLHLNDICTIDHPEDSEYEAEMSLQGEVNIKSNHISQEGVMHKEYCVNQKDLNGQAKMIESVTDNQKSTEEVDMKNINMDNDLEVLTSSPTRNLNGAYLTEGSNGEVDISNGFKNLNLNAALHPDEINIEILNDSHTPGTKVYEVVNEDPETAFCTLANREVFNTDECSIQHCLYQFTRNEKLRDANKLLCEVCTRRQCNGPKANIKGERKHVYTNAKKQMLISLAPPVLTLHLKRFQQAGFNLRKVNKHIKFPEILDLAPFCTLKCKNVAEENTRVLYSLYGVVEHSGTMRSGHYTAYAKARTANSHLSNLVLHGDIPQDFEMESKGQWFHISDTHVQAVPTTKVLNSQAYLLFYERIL
structure (smiles),measurement,setting,value
Cl.O=C(CN1CCN(C(=O)CCl)CC1)Nc1ccc(F)cc1,log2 ratio of Biotin-Ahx-Ub-VS probe labelling,OTUD6B,0.226
same,log2 ratio of Biotin-Ahx-Ub-VS probe labelling,OTUD7B,0.0571
same,log2 ratio of Biotin-Ahx-Ub-VS probe labelling,PRPF8,0.0678
same,log2 ratio of Biotin-Ahx-Ub-VS probe labelling,PSMD7,0.149
same,log2 ratio of Biotin-Ahx-Ub-VS probe labelling,UCHL1,-1.2 (active)
same,log2 ratio of Biotin-Ahx-Ub-VS probe labelling,UCHL3,0.501
same,log2 ratio of Biotin-Ahx-Ub-VS probe labelling,UCHL5,-0.0699
same,log2 ratio of Biotin-Ahx-Ub-VS probe labelling,USP10,-0.0791
same,log2 ratio of Biotin-Ahx-Ub-VS probe labelling,USP15,-0.113
same,log2 ratio of Biotin-Ahx-Ub-VS probe labelling,USP16,0.138

# From the supplement of paper PMC11732987, “Enantioselective OTUD7B fragment discovery through chemoproteomics screening and high-throughput optimisation” (Communications Chemistry, 2025)
